Assay results as given in publication PMC12136788.
Substitutions are numbered along the chain they refer to. Over roughly 24,000 sequences, “enrichment r” has its median near 0.99; the highest 2% begin near 3.7. This excerpt belongs to a sample that is enriched for the highest values.

T1: UNK ZnF1-3 (human, UniProt Q9C0B0 31-174)
T1 sequence: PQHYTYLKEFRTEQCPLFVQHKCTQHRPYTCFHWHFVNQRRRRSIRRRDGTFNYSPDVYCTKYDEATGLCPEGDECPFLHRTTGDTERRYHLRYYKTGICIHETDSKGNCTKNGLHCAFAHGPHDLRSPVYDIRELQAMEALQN

B1: chr2:61719535:61719536:-_ENSG00000082898_ENST00000401558|hu_mus|FALSE|FALSE (ssRNA)
RNA: GGGAGUUCUACAGUCCGACGAUCGUUUACUACUGUCUUCAAAAAUUUCCAGUGUGCUCUCAAAAAUCUUGGGUAUUGACCUACUAUGUACAUGAUAUUCGAUGCAAUAAUAGCUUUAUUAUCUUUGCCUCUUUUCUGCUCACACAACAGAGGAUUGAGCAUCA
B2: chr2:48026839:48026840:+_ENSG00000116062_ENST00000540021|hu_hu|hu_hu_hu_mus_False|38_78 (ssRNA)
RNA: GGGAGUUCUACAGUCCGACGAUCAUAGUGAGCCACUAGCGUCCUAAAUCUGGAACAAUGGCGAUCAUCCGAAAACUGGCCGAUGAAAAACUUGCCCAGUGAAGUAUCCACAAAGCAAACACCAUACACACGAGUGUGACCAGACAACAGAGGAUUGAGCAUCA
B3: chr1:180251914:180251915:+_ENSMUSG00000026500_ENSMUST00000027781|mus_hu|FALSE|FALSE (ssRNA)
RNA: GGGAGUUCUACAGUCCGACGAUCAGAUCCUAAUGAACCAUACAAUAUUGAAUGCCGGGCGCAGGGAGUAUUUUCAACAUCUAAAAAUCCUAGGAGCUUAAGGGACUUCCAAUAUGAUAAAUGUAACGACGUACAAGAUGCCUUCAACAGAGGAUUGAGCAUCA
B4: 106713800_106713920_1116_CDS_ENSMUSG00000018363_ENSMUST00000103067|mouse|control|control (ssRNA)
RNA: GGGAGUUCUACAGUCCGACGAUCCCUGCUCAUGUAAUUUCUAUGUCGCUGGGACCUGACUCUUCUCUCUGCUAGUCUGGGGUCUGAAGAAUGUCCACACGUUGCACCAUUUGUUCCAGUAAUUGGAGUAUUCUCAUCCACAAACAACAGAGGAUUGAGCAUCA
B5: chr2:48035047:48035048:-_ENSG00000138081_ENST00000403359|hu_hu|motif|central (ssRNA)
RNA: GGGAGUUCUACAGUCCGACGAUCACAAAAUUGCAGCUUAUUUUCUUCACUUCUGUCCCUUCAAGUCUUUACACAGUAAUGCGGAAACACCCAGCUUUGAGAUCCUGAGUCAAUAUAUUGCCACUUUCUUUUUGGUAGCUUGAGCAACAGAGGAUUGAGCAUCA
B6: chr17:56552419:56552420:-_ENSMUSG00000013236_ENSMUST00000086828|mus_mus|mus_mus_mus_hu_False|38_58 (ssRNA)
RNA: GGGAGUUCUACAGUCCGACGAUCAAAAAAUACACUAUUUAAAAAAAAUGAAAUGUCACGGGAUACAGUUACACUGACACUAUUAAAAGAAAGCUGGAAAAAAAAUGCAGCCCAGUGUCCCCAGGCUGCAGAGCGGGGAGGAGCCAACAGAGGAUUGAGCAUCA
B7: 173052199_173052319_2237_3pUTR_ENSMUSG00000038400_ENSMUST00000036248|mouse|control|control (ssRNA)
RNA: GGGAGUUCUACAGUCCGACGAUCCUGUAUCCACCUGGCACCAAAUUCGGGGACUGCUUUGGCUUUGGGGAUGCACCUUGCCCCCAAACACUGAACCUUCAUAGUUUUUGUGUUUUAAAGAGGAAGAAAAAAAAAAAAACUAAGCAACAGAGGAUUGAGCAUCA
B8: chr7:72441615:72441616:-_ENSMUSG00000030516_ENSMUST00000102592|mus_hu|FALSE|FALSE (ssRNA)
RNA: GGGAGUUCUACAGUCCGACGAUCAAAAUUUUCAAAUGCAUAGCCAGAAAGAACAGAAAACCACCACUGCCCCUUGUCAAAAAAAAAAAAAAAGAAAAGAAAAGAAAAGAAAAAAAUAUCCCCAAAUCACACCACUAUUUUCUUCAACAGAGGAUUGAGCAUCA
B9: 14336767_14358337_2061_CDS_ENSG00000038382_ENST00000344204|human|control|control (ssRNA)
RNA: GGGAGUUCUACAGUCCGACGAUCAUACACGUCGUCCAGCAGCUCCUUCUGCAGCUCCUCCAGCCACGUCCACAGCUCUUUCACAUGGGUGUGAAAGGACACUGACAUGUCCAGUAGGAUCUUUCGCUGCUCAACACGCCGAACCAACAGAGGAUUGAGCAUCA
B10: chr2:71272186:71272187:+_ENSMUSG00000027018_ENSMUST00000028408|mus_mus|FALSE|FALSE (ssRNA)
RNA: GGGAGUUCUACAGUCCGACGAUCCUGUGCCUGUAUUGCCAUAUCUUCACUGAAUCCUUGCAGUAAUCUUUCCCGGGAGAAACUGGGCAAAAAUUGACAAAACUUCACAAGCACAAAGUCUCUUAGUUUCAAAUAGCUUCUGGACAACAGAGGAUUGAGCAUCA
B11: chr10:7433921:7433922:+_ENSMUSG00000040021_ENSMUST00000165952|mus_mus|motif|central (ssRNA)
RNA: GGGAGUUCUACAGUCCGACGAUCGCUUUGUGUAUGUUAGGCAAGUGCUCUACCACUGAGCCAUAUCCUUAGCCCCGGGAAAAUGUACUUUCUUAGUGAGUACAUACACGUAAAUUAAAAAAAAAAAUUACAAACUGAAAAUAACAACAGAGGAUUGAGCAUCA
B12: chr7:117185563:117185564:+_ENSMUSG00000066232_ENSMUST00000084731|mus_mus|FALSE|FALSE (ssRNA)
RNA: GGGAGUUCUACAGUCCGACGAUCGGGCUUCAGGUUCUUCCACGUAAGUGCAUGGGAAACUCCUUGAUUAAUAUAAUUUAAUGUCUGCUGUAAAACUCGAGGCGCCAUAUAUUGUUUUUCCUUGUACUGAUAUAACACUUUCAACAACAGAGGAUUGAGCAUCA
B13: chr10:7433921:7433922:+_ENSMUSG00000040021_ENSMUST00000165952|mus_mus|FALSE|FALSE (ssRNA)
RNA: B11 RNA with G76U, G77A
B14: chr11:134117569:134117570:+_ENSG00000151502_ENST00000281187|hu_hu|motif|central (ssRNA)
RNA: GGGAGUUCUACAGUCCGACGAUCAGAAACAUGUAAACACUGCAGCUGCUUAAUUACAAGUUGCACUGCUUGAUUUAGUACCGGUGCACUCCCAGGUUUGGGGACCUUAAGAGAGGGGGACAGGAGCCUCCCCUCACUUUCACACAACAGAGGAUUGAGCAUCA
B15: chr18:65376317:65376318:+_ENSMUSG00000024589_ENSMUST00000163516|mus_hu|FALSE|FALSE (ssRNA)
RNA: GGGAGUUCUACAGUCCGACGAUCUUUCAUGCCAACAGGAAGCUAACCCUUUUCUAGAAAACGUUCUCCAAGCUCCCGUCCUAAUGCUGUGGCACUUUCUCUGACAUACUGAGAACACUCUGGGGUGGGGGUGUGUGUAUGCAACAACAGAGGAUUGAGCAUCA
B16: 56885736_56885856_9979_3pUTR_ENSMUSG00000055296_ENSMUST00000068792|mouse|control|control (ssRNA)
RNA: GGGAGUUCUACAGUCCGACGAUCAUCUUAUAUUGAUCUAGAUUUGACCACAGAUAAACCUUGUACUGCCUAGUCUUGUGUCAACUUGACACAGCUGGAGUUAUCACAGAGAAAGGAGCUUCAGUUGAGGAAAUGCCUCCAUGACAACAGAGGAUUGAGCAUCA
B17: chr11:75578338:75578339:+_ENSMUSG00000020849_ENSMUST00000067664|perfect_dup|FALSE|FALSE (ssRNA)
RNA: GGGAGUUCUACAGUCCGACGAUCUUAAGAACUUUUGAAAACUGUUUAAAAAAAAAAAAAAAAAACCAACAGGGCAGGAACCUAAAUUCUGAGACCAAAUGUAAAAGUCAGAUUUGGUGGUUCUCAGUGACAAUGGGGAGUUUCCAACAGAGGAUUGAGCAUCA
B18: chr13:31725248:31725249:-_ENSG00000120694_ENST00000320027|perfect_dup|motif|central (ssRNA)
RNA: GGGAGUUCUACAGUCCGACGAUCUUUGGAUUUUGCAUCCAAUUUGUACUUGGUUUUAAAUUCAGCACAAAAAUGUUCGGCGGGCUUCUCAUCAAAGUUCUUUCCUCCUAAGAAGGGAUCAAAAGCUGUGCCUAGAACCUUCAGCAACAGAGGAUUGAGCAUCA
B19: chr1:60041781:60041782:+_ENSMUSG00000041040_ENSMUST00000036540|mus_mus|motif|central (ssRNA)
RNA: GGGAGUUCUACAGUCCGACGAUCUUAAGGAGUGAAUCUCAACUUUACAAAUUUAGUAAUGGCAAGUUUACUUUAGUUUCCGGAAAGAAAACCUCAGGAUCUCAGUUCAAUCCCAGACAGAGAAAGCUCUCCAUGGGGCCACUGCAACAGAGGAUUGAGCAUCA
B20: chr13:99559765:99559766:-_ENSMUSG00000041685_ENSMUST00000040340|mus_mus|motif|central (ssRNA)
RNA: GGGAGUUCUACAGUCCGACGAUCCUGAACUUCCUUUAUUAAUUCCUGUAAUUUUCUAACAAGAUCCAAAUGACAAUUUGCGGAUUUCUCUGUAGAUGUUUUGAAUACAUCCCACAUUGGUGCAAAUGUUCCAAGUUGUGAAUACAACAGAGGAUUGAGCAUCA
B21: chr2:35037708:35037709:-_ENSMUSG00000026878_ENSMUST00000028238|mus_hu|FALSE|FALSE (ssRNA)
RNA: GGGAGUUCUACAGUCCGACGAUCCUGUUUUUACAACAGAGUUUUUUCUUUUUUUUUAAUUAAACCCAGUAAGAUGUACAGAAGACAAUGAGGCAGUAAAAAGUACUGCUUCCAACAGACAGAGGUGAAAGGUCAAAUGAGGGGCAACAGAGGAUUGAGCAUCA
B22: chr11:75578338:75578339:+_ENSMUSG00000020849_ENSMUST00000067664|perfect_dup|motif|central (ssRNA)
RNA: B17 RNA with U82G, A83G

biological target: T1, UNK ZnF1-3; assay: nsRBNS (natural sequence RNA bind-n-seq); RBNS binding buffer (assumed for nsRBNS): 25 mM Tris pH 7.5, 150 mM KCl, 3 mM MgCl2, 0.01% Triton X-100, 500 ug/ml BSA, 20 U/ml SUPERase-In, 4 C; UNK is unkempt and MSI1 is Musashi-1; names of the RNAs are library labels; protein concentration not given here; high values mean tight binding

Binder	binding signal [enrichment R]
B1	0.747
B2	1.33
B3	1.57
B4	0.982
B5	0.585
B6	9.74
B7	2.34
B8	5.91
B9	0.394
B10	1.25
B11	5.64
B12	1.59
B13	8.06
B14	0.758
B15	0.949
B16	1.28
B17	4.7
B18	1.17
B19	0.919
B20	0.623
B21	1.64
B22	5.06
